Compounds with a hit are over-represented: about 12% of the library has one in this group of screens.
USP17 block: inhibitors of human USP17 deubiquitinase | purified USP17, Ub-rhodamine cleavage fluorescence, 3 h | inhibition, % at 50 µM | actives 6.5% (n = 47,000) | AID 1645855, 2021
OTUD3 inh: inhibitors of human OTUD3 deubiquitinase; OTU domain-containing protein 3 (Homo sapiens), Q5T2D3; purified OTUD3, Ub-rhodamine fluorescence, 2 h; inhibition, % at 25 µM; actives 0.7% (n = 47,000); AID 1645858, 2021
USP30 inh: inhibitors of human USP30 deubiquitinase | Ubiquitin carboxyl-terminal hydrolase 30 (Homo sapiens), Q70CQ3 | purified USP30, Ub-rhodamine cleavage fluorescence | inhibition, % at 25 µM | actives 5.3% (n = 47,000) | AID 1645860, 2021
Target sequence (Q70CQ3 whole entry, looked up): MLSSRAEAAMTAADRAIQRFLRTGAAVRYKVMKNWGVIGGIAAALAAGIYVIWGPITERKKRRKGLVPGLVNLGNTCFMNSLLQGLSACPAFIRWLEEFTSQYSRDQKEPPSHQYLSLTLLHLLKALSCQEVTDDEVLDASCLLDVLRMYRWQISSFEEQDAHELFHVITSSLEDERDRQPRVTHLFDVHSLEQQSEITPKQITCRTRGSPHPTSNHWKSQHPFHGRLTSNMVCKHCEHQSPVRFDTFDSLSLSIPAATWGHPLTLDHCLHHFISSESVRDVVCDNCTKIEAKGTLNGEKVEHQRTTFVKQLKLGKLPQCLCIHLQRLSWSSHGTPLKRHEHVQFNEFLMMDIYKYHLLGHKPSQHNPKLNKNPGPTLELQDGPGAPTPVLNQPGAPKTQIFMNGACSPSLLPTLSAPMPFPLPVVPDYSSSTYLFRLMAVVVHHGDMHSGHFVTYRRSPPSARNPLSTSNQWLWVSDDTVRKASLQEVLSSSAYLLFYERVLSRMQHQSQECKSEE
USP28 inh: inhibitors of human USP28 deubiquitinase. AID 1645857, 2021. actives 3% (n = 47,000). inhibition, % at 25 µM. purified USP28, Ub-rhodamine cleavage fluorescence, 30 min
Each line names hits and unclear results; the compound was inactive in the other large screens. No stated cut-off is given here; in the data, active means inhibition above about 30%; inactive means the rest.

O=C1CCC[C@]2(CNC[C@H]2c2ccccc2)N1	none
COC1=C(C2=C(OC)C(=O)c3cc4c(c(O)c3C2=O)C(=O)OC(C)C4)C(=O)c2c(cc3c(c2O)C(=O)OC(C)C3)C1=O (centres undefined)	USP17 block 70, OTUD3 inh 64, USP28 inh 67
C=C1CCC[C@]2(C)C[C@H]3OC(=O)C(CN4CC=C(c5ccc(F)cc5)CC4)[C@H]3CC12 (some centres undefined)	none
C=C/C(=C/C(=O)C[C@H](C)C[C@@H](C)CC[C@H](O)[C@H](C)C(=O)CC(O)[C@H](C)[C@@H](C)OC(=O)C[C@@H](O)C1=C(C)C(=O)OC1=O)CC (some centres undefined)	USP17 block 88, OTUD3 inh 89, USP30 inh 54, USP28 inh 90
O=C(Nc1nc2ccccc2s1)c1cccn(Cc2cccc(Cl)c2)c1=O	USP17 block 46
COCC(C)NC(=O)c1cc2cccnc2n(Cc2ccc(F)cc2)c1=O (centres undefined)	USP17 block 38, USP30 inh 31
c1cc(-c2nccc(CN3CCCC4(CCCCC4)C3)n2)ccn1	none
Fc1ccc(OC2COC3(CCNCC3)C2)cc1 (centres undefined)	none
CC1CC[C@]2(NC1)O[C@H]1C[C@H]3[C@@H]4CC[C@H]5C[C@@H](O[C@@H]6O[C@H](CO)[C@H](O[C@@H]7O[C@H](CO)[C@@H](O)[C@H](O[C@@H]8OC[C@@H](O)[C@H](O)[C@H]8O)[C@H]7O[C@@H]7O[C@H](CO)[C@@H](O)[C@H](O)[C@H]7O)[C@H](O)[C@H]6O)CC[C@]5(C)[C@H]4CC[C@]3(C)[C@H]1[C@@H]2C (some centres undefined)	USP17 block 62, USP30 inh 41
Cc1nn(C2CCOC(C)(C)C2)c2c1C(c1ccccc1)SCC(=O)N2 (centres undefined)	none
Cc1nc(NCC2CC2)nc2c1COCC21CCN(CC2CC2)C1 (centres undefined)	none
Cc1nn(Cc2ccccc2)c(Cl)c1C(=O)NC1CCCc2ccccc21 (centres undefined)	USP17 block 56, USP30 inh 35, USP28 inh 31
COc1c2c(c(O)c3c1C(=O)c1c(cc(O)c(C)c1O)C3=O)-c1c(cc3c(c1O)C(=O)OC3O)CC2 (centres undefined)	USP17 block 94, OTUD3 inh 89, USP30 inh 59, USP28 inh 88
C/C=C\C(=O)OC1CC2O[C@@H]3C=C(C)C(=O)C[C@]3(C)[C@]1(C)C21CO1 (some centres undefined)	none
O=C(NCc1ccco1)c1cc2cccnc2n(Cc2ccccc2)c1=O	none
C/C=C(C)/C=C/C=C/C(OC)C(C)C(OC)C(C)CCc1oc2c(O)c(OC)cc(OC)c2c(=O)c1C (centres undefined)	none
CN1C(=O)[C@@]23C[C@]4([C@@]56C[C@]78SS[C@](CO)(C(=O)N7[C@@H]5Nc5ccccc56)N(C)C8=O)c5ccccc5N[C@@H]4N2C(=O)[C@]1(CO)SS3	USP30 inh 68
O=C(Nc1nccs1)c1cccn(Cc2ccc(Cl)c(Cl)c2)c1=O	USP17 block 31
COc1cc2c(c3oc4cccc(O)c4c(=O)c13)C1C=COC1O2 (centres undefined)	USP17 block 54, USP28 inh 50
CC1Oc2cc3c(-c4c(O)cc(O)c5c(O)c6c(cc45)OC(C)C(C)C6=O)c(O)cc(O)c3c(O)c2C(=O)C1C (centres undefined)	USP17 block 81, OTUD3 inh 84, USP30 inh 35, USP28 inh 90
COCCN1CCC2(COCc3cnc(NCC4CC4)nc32)C1 (centres undefined)	none
COc1ccc(C2SCC(=O)Nc3c2c(=O)[nH]n3C2CCCCCC2)cc1 (centres undefined)	USP17 block 50
CCN1CCC2(COCc3c(C)nc(-c4ccccc4)nc32)C1 (centres undefined)	USP28 inh 36
O=C(Nc1ccccc1)[C@H]1CN2CCC1C[C@@H]2Cn1cc(-c2cccc(O)c2)nn1 (some centres undefined)	none
CC[C@@]12CCCN3CC[C@]4(c5cccc(OC)c5N(C=O)[C@@H]4CC1)[C@H]32	none

Compound activity as filed in PubChem.
